Inconclusive results are not listed. The source made the active and inactive calls.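 The calls were made as follows, unless noted: active = RAM network inhibition above 8.4% in each of two replicates, 3 SD over the compound average; inconclusive = above 8.4% inhibition in only one replicate; inactive = 8.4% inhibition or less in each replicate.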
Assays:
[1] = Her2 expression decrease, cell viability multiplex – SKBR3 breast tumor cells, AlphaScreen, ATP viability, primary screen (AID 461;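 active = Her2 level under about 52% in both replicate screens, with viability over 70% of control, limit read from the data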;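 as to Her2 level: lower value means less Her2 protein in the cells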;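 as to viability: percent of carrier control wells set as 100% viability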); details: SKBR3 Her2 protein level, 18-24 h, measured here: SKBR3 viability, ATP luminescence, at 10 µM
[2] = target: Receptor tyrosine-protein kinase erbB-2 (Homo sapiens) (UniProt P04626); assay: as above; details: 18-24 h, at 10 µM, stronger effect = lower value
Receptor tyrosine-protein kinase erbB-2 (Homo sapiens), sequence (P04626 whole entry, looked up): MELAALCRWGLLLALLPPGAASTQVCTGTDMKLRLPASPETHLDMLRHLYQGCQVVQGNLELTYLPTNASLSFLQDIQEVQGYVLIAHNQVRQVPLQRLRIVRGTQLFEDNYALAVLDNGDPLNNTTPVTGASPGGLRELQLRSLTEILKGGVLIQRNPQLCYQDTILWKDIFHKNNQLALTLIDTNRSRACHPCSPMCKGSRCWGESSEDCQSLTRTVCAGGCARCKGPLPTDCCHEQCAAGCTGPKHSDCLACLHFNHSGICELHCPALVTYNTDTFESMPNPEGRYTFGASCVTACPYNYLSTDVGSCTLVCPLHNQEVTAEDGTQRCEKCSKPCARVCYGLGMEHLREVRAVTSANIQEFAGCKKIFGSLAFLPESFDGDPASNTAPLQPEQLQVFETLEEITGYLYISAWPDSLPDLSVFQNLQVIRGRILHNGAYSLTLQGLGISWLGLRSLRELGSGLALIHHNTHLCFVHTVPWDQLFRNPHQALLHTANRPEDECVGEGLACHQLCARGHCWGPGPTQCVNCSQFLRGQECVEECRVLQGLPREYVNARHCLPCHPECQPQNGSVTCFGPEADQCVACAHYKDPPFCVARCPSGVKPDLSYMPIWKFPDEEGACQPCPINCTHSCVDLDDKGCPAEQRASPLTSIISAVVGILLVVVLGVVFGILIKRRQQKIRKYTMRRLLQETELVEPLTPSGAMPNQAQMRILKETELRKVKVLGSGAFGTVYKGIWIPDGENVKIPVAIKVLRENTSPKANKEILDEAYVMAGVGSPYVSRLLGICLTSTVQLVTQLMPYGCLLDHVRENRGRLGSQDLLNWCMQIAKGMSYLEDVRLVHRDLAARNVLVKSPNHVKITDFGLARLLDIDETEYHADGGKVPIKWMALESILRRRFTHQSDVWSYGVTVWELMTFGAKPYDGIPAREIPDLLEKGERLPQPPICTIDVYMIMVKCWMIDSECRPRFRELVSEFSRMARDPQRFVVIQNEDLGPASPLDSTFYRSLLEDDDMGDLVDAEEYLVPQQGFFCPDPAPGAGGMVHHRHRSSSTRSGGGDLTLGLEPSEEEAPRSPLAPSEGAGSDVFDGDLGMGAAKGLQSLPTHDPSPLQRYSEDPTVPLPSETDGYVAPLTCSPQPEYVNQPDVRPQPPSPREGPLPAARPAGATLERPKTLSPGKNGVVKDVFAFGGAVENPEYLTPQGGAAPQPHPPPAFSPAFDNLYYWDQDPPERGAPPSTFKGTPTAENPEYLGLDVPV

[3] = reduced viability of SK-BR-3 breast cancer cells – cell-based, 24 h, human, pilot screen (AID 572;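 active = viability at or below 10% of carrier control in both of two separate runs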;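 also: compound exposure lasted between 18 and 24 h rather than exactly 24 h; 100% = carrier-treated control wells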); details: SK-BR-3 viability, CellTiter-Glo luminescence, at 10 µM, stronger effect = lower value
[4] = HUVEC growth inhibition – cell-based, human, primary screen (AID 575;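 active = viability at or below 30% in both replicate assays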;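 also: 100% = median of untreated cell wells with 0.1% DMSO on each plate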); details: HUVEC proliferation, CellTiter-Glo luminescence, 72 h; at 10 µM; stronger effect = lower value
[5] = H69AR cell proliferation blockers – human, duplicate replicates, primary screen (AID 580;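 active = viability at or under a set limit in both replicates, limit being median viability minus 3 SD, cut at about 48% in these data, passing the limit was not always enough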;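 also: 100% = mean luminescence of untreated wells and 0% = no signal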); details: H69AR lung tumor cells viability, ATP luminescence, 72 h; at 10 µM; stronger effect = lower value
[6] = MRP1 drug-resistance reversers in H69AR cells – cell-based, doxorubicin co-treatment, pilot screen (AID 601;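 active = viability loss from added drug above about 55%, and viability with drug at most 40%, in both replicates, limit read from the data, passing the limit was not always enough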); details: CellTiter-Glo, 72 h, at 10 µM; for differential viability (reversal): stronger effect = higher value
[7] = yeast transport mutant growth inhibition pilot in 384-well plates, post-Golgi transport modulator project (AID 636; in the data active = inhibition above about 31%); details: absorbance 615 nm, about 18 h, stronger effect = higher value
[8] = growth suppression of yeast trafficking mutant, preliminary HTS, modulators of trafficking downstream of Golgi apparatus project, 1536-format plate, OD 615 nm (AID 637; in the data active = inhibition above about 30%); details: yeast transport mutant growth, absorbance 615 nm, 18 h; stronger effect = higher value
[9] = S. cerevisiae growth inhibition in permissive medium (OD615), pilot counter-assay for S. cerevisiae lifespan shortening project, permissive growth control (AID 705;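 active = growth inhibition above 25% in both replicates, a cutoff set 3 SD above the mean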); details: OD615, 24 h, at 10 µM, stronger effect = higher value
[10] = S. cerevisiae growth inhibition in restrictive medium, OD615, pilot screen, restrictive growth control, yeast lifespan reduction project (AID 706;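 active = growth inhibition above a set limit, 3 SD over mean compound inhibition, in both replicates, cut at about 43% in these data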;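 also: modified DeaD lifespan yeast strain shifted to restrictive glucose medium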); details: OD615, 48 h, at 10 µM, stronger effect = higher value
[11] = doxorubicin toxicity protection in MRP-1 cells – H69AR cells, CellTiter-Glo, duplicate, MRP-1 activator project, pilot screen (AID 807;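 active = viability increase at or above a cutoff of the median across tested compounds plus 3 SD, cut at about 8.5% in these data, passing the limit was not always enough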;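 also: compound pretreatment 18-22 h then 72 h combined with doxorubicin; 0% = doxorubicin alone and 100% = vehicle without doxorubicin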); details: H69AR viability with doxorubicin, CellTiter-Glo luminescence; at 10 µM; stronger effect = higher value
[12] = viability of HCT116 without oncogenic beta-catenin – human colon tumor cells, pilot screen (AID 823;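 active = cell viability at or below a set limit in both duplicate runs, the limit being the all-compound median minus 4 SD, cut at about 23% in these data, passing the limit was not always enough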;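 also: 0% = wells killed by 20 µM Hyamine and 100% = untreated DMSO cell wells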); details: HCT116 beta-catenin knockout viability, CellTiter-Glo, 60 h; at 10 µM; stronger effect = lower value
[13] = viability of PTEN-null HCT116 cells – cell-based, HCT116 clonal line, CellTiter-Glo, pilot screen (AID 824;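 active = viability at or below 27.92% in each of two runs, the all-compound median minus 4 SD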;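 also: 0% = 20 µM Hyamine control and 100% = vehicle cell control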); details: HCT116 PTEN-deleted viability, 60 h, at 10 µM, stronger effect = lower value
[14] = RAM pathway blockade in budding yeast – dse1pr::URA3 reporter, 5-FOA selection, pilot screen (AID 869;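 active = inhibition over a set limit, the all-compound mean plus 3 SD, in both replicate runs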;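 also: 0% = DMSO wells with no growth and 100% = 10 µM 1-NA-PP1 with full growth; RAM network block rescues cells from 5-FOA so hits raise OD615 growth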); details: S. cerevisiae dse1pr::URA3 5-FOA growth, OD615, 2 d; at 10 µM; stronger effect = higher value; strain carries analog-sensitive mutant Cbk1 kinase
[15] = RAM signaling pathway blockade in yeast – S. cerevisiae, Pdr1DBD-CYC8 efflux-inhibited sensitized strain, primary screen (AID 1298);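 also: 0% = DMSO untreated cells without growth and 100% = 10 µM 1-NA-PP1 full growth; higher means more yeast growth rescued from 5-FOA killing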; details: S. cerevisiae cbk1-as DSE1-URA3 strain, 5-FOA growth OD615, 2 d; at 50 µM; stronger effect = higher value
[16] = H69AR cells + 2 uM doxorubicin, measured here: viability with 2 uM doxorubicin, stronger effect = lower value
[17] = H69AR cells, compound alone cytotoxicity

| SMILES | viability [1] | Her2 level [2] | viability [3] | viability [4] | viability [5] | differential viability (reversal) ([6]; H69AR cells + 2 uM doxorubicin) | viability [6, 16] | viability [6, 17] | inhibition [7] | inhibition [8] | growth inhibition [9] | growth inhibition [10] | viability increase [11] | viability [12] | viability [13] | inhibition [14] | RAM network inhibition [15] |
| --- | --- | --- | --- | --- | --- | --- | --- | --- | --- | --- | --- | --- | --- | --- | --- | --- | --- |
| Cc1cccc(NC(=O)Nc2cccc(C#N)c2)n1 | 100% | 66.5% (inactive) | 100% (inactive) | 63.2% (inactive) | 84% (inactive) | -3.47% (inactive) | 87.5% | 84% | 0.38% (inactive) | 3.67% (inactive) | -8.45% (inactive) | 0.81% (inactive) | -4.03% (inactive) | 43.5% (inactive) | 46% (inactive) | 3.24% (inactive) | 2.88% (inactive) |
| CN1CCN(Cc2nc3c(c(=O)[nH]c(=O)n3C)n2CCc2ccccc2)CC1 | 82% | 96% (inactive) | 82% (inactive) | 91.2% (inactive) | 93% (inactive) | -4.29% (inactive) | 97.2% | 93% | -6% (inactive) | -5% (inactive) | -4.41% (inactive) | 1.98% (inactive) | -4.22% (inactive) | 92% (inactive) | 93.5% (inactive) | 0.565% (inactive) | 1.56% (inactive) |
| CCOC(=O)N1CCC(NC(=O)CN2C(=O)CCSc3ccccc32)CC1 | 96.5% | 97.5% (inactive) | 96.5% (inactive) | 87.5% (inactive) | 93.1% (inactive) | -3.45% (inactive) | 96.6% | 93.1% | -1.87% (inactive) | -1.15% (inactive) | 5.44% (inactive) | -4.73% (inactive) | 1.02% (inactive) | 106% (inactive) | 101% (inactive) | 2.65% (inactive) | -0.42% (inactive) |
| O=C(Nc1c(C(=O)NCc2ccco2)cnn1-c1ccccc1)c1ccc(F)cc1 | 95.5% | 116% (inactive) | 95.5% (inactive) | 91.9% (inactive) | 96.9% (inactive) | 4.25% (inactive) | 92.6% | 96.9% | -0.26% (inactive) | -6% (inactive) | -0.04% (inactive) | 13.1% (inactive) | -5.34% (inactive) | 101% (inactive) | 96.8% (inactive) | -0.12% (inactive) | 0.53% (inactive) |
| CCn1c(C(=O)N2CCC(C(=O)N3CCN(c4ccccn4)CC3)CC2)cc2sccc21 | 95% | 108% (inactive) | 95% (inactive) | 93.4% (inactive) | 87.1% (inactive) | 32.9% (inactive) | 54.2% | 87.1% | -2.8% (inactive) | -3.5% (inactive) | -11.8% (inactive) | -12.2% (inactive) | -3.83% (inactive) | 78.3% (inactive) | 78.2% (inactive) | 0.93% (inactive) | 1.16% (inactive) |
| CCN(CC)CCCNC(=O)c1cn(C)c2ccc(S(=O)(=O)N(C)C)cc2c1=O | 98.5% | 116% (inactive) | 98.5% (inactive) | 99.2% (inactive) | 99.4% (inactive) | 2.72% (inactive) | 96.7% | 99.4% | -0.26% (inactive) | 1.5% (inactive) | -1.33% (inactive) | 8.49% (inactive) | -0.44% (inactive) | 101% (inactive) | 98.5% (inactive) | 2.21% (inactive) | 1.85% (inactive) |
| N#Cc1cnc2sc3ccccc3n2c1=N | 99% | 114% (inactive) | 99% (inactive) | 69% (inactive) | 87.7% (inactive) | -2.73% (inactive) | 90.5% | 87.7% | -3.07% (inactive) | 3.06% (inactive) | 0.55% (inactive) | 12.3% (inactive) | -1.27% (inactive) | 94.4% (inactive) | 95.9% (inactive) | -0.405% (inactive) | 5.97% (inactive) |
| CC1CCN(C(=O)Cn2cc3c(n2)CCCC3)CC1 | 97% | 116% (inactive) | 97% (inactive) | 97.1% (inactive) | 96.4% (inactive) | -4.43% (inactive) | 101% | 96.4% | 6.67% (inactive) | -4.5% (inactive) | -7.6% (inactive) | -2.46% (inactive) | 0.91% (inactive) | 100% (inactive) | 99.9% (inactive) | 0.615% (inactive) | 3.48% (inactive) |
| O=C(c1cc(C2CC2)on1)N1CCN(C(c2ccccc2)c2ccccc2)CC1 | 84.5% | 95.5% (inactive) | 84.5% (inactive) | 113% (inactive) | 87.7% (inactive) | -6.88% (inactive) | 94.6% | 87.7% | 0.9% (inactive) | -0.83% (inactive) | -17.5% (inactive) | -18.4% (inactive) | 2.29% (inactive) | 90.9% (inactive) | 76.8% (inactive) | 0.66% (inactive) | 7.26% (inactive) |
| Cc1ccc2cc(CCNC(=O)C(C)C)c(=O)[nH]c2c1C | 87.5% | 102% (inactive) | 87.5% (inactive) | 99.4% (inactive) | 99% (inactive) | 6.72% (inactive) | 92.3% | 99% | -4.8% (inactive) | -1% (inactive) | -15.2% (inactive) | -19.7% (inactive) | -0.61% (inactive) | 105% (inactive) | 99.1% (inactive) | 1.52% (inactive) | 6.36% (inactive) |

— PubChem BioAssay
